Compounds with a hit are over-represented: about 2.4% of the library has one in this group of screens.
TLR9-MyD88 block – blocks human TLR9 binding to MyD88; Q9NR96+Q99836; CHO BLA complementation TLR9-MyD88, CCF4 FRET ratio; inhibition, % at 4.98 µM; 0.21% of 340,000 active;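 active = inhibition above the mean over all tested compounds plus 3 SD, cut at about 21% in these data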;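 also: 0% = DMSO only wells and 100% = clavulanate BLA inhibitor control wells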
NOD2-RIPK2 inh – inhibitors of human NOD2-RIPK2 interaction; O43353; CHO BLA complementation NOD2-RIPK2, CCF4 ratio; inhibition, % at 4.98 µM; 0.38% of 360,000 active; in the data active = inhibition above about 21%;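 also: 0% = vehicle only and 100% = reference blocker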
Target sequence (O43353 whole entry, looked up): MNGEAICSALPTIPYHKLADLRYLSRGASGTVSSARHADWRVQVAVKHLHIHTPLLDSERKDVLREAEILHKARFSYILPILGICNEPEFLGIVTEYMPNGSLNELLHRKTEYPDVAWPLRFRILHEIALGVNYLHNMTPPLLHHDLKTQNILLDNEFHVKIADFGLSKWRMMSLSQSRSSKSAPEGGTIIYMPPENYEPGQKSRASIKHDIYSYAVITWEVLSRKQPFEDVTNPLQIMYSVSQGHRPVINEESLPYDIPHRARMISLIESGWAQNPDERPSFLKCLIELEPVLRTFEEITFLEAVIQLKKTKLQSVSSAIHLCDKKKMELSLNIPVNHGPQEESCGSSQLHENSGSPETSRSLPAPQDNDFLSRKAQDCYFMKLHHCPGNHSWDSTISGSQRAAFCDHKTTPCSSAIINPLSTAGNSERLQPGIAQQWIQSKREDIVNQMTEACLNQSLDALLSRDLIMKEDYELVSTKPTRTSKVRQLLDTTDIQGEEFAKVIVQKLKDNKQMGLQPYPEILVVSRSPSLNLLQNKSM
HTR2A ag – mouse HTR2A agonism via beta-arrestin recruitment; CHO-K1 mHTR2A beta-arrestin complementation, luminescence; percent of 30 µM serotonin response; 0.66% of 360,000 active; activation, % at 7.6 µM;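 active = activation above a run cutoff, the mean activation of all tested compounds plus 3 SD, cut at about 14% in these data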;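 also: 0% = plate median of compound wells and 100% = 30 µM serotonin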
ABHD5-PLIN5 inh – blocks binding of human ABHD5 to perilipin-5; Q00G26+Q8WTS1; Split G. princeps luciferase complementation, luminescence, 4 h; inhibition, % at 4 µM; 0.78% of 360,000 active; AID 602281;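 active = inhibition above the mean inhibition across every tested compound plus 3 SD, cut at about 22% in these data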;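 also: 0% = DMSO only wells and the 100% control is not disclosed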
TLR4-MyD88 BLA – inhibitors of human TLR4-MyD88 binding | O00206+Q99836 | HeLa CL3-4 TLR4/MyD88 BLA complementation, FRET ratio | inhibition, % at 8.4 µM | 0.18% of 200,000 active; in the data active = inhibition above about 25%;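 also: 0% = vehicle and 100% = reference inhibitor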
CRFR2-BP antag – CRF-BP/CRF-R2 complex antagonism. AID 588475. inhibition, % at 11.8 µM. HEK293 CRF-R2/CRF-BP, CRF-induced calcium fluorescence. 0.59% of 350,000 active;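 active = inhibition of the ligand-induced calcium signal above about 50% at the single tested concentration, limit read from the data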
MOR ag counter – activates human mu opioid receptor in HTR2A counterscreen; shares compounds with HTR2A ag; U2OS OPRM1 beta-arrestin PathHunter, luminescence; DMSO 0%, DAMGO 9.3 µM 100%; activation, % at 9.3 µM; 5.3% of 2,300 active;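 active = mean activation above the mean of DMSO-only wells plus 3 SD, cut at about 0.5% in these data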
HTR2A ag conf – mouse HTR2A agonism confirmed; activation, % at 7.6 µM; shares compounds with HTR2A ag; AID 624381; 19% of 2,300 active; CHO-K1 PathHunter beta-arrestin recruitment, luminescence; DMSO 0%, 30 µM serotonin 100%;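 active = mean activation across triplicates above the hit threshold derived in the original primary screen, cut at about 15% in these data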
* = called active by the depositor.

CCC1(c2ccc(F)cc2)NC(=O)N(CC(=O)Nc2ccccc2C)C1=O (stereo not given) was read as TLR9-MyD88 block -8, NOD2-RIPK2 inh -5, HTR2A ag 14*, ABHD5-PLIN5 inh -2, CRFR2-BP antag -11, MOR ag counter -1 and HTR2A ag conf -4.
Cc1ccc(S(=O)(=O)c2cnc(-c3ccccc3)nc2N2CCN(C)CC2)cc1 was read as TLR9-MyD88 block -9, NOD2-RIPK2 inh 10, HTR2A ag 51*, ABHD5-PLIN5 inh 16, TLR4-MyD88 BLA -9, CRFR2-BP antag -41, MOR ag counter 0 and HTR2A ag conf 17*.
Screening Cc1cc(NC(=O)COC(=O)C2CCN(S(=O)(=O)c3cccc(Cl)c3Cl)CC2)no1 returned TLR9-MyD88 block -5, NOD2-RIPK2 inh 1, HTR2A ag 24*, ABHD5-PLIN5 inh 7, TLR4-MyD88 BLA 3, CRFR2-BP antag 18, MOR ag counter -1 and HTR2A ag conf -4.
`CC(=O)Nc1cc(-c2ccccc2N(C)C)cn2c(-c3ccc(S(C)(=O)=O)cc3)cnc12` gave NOD2-RIPK2 inh 10, HTR2A ag 8 and ABHD5-PLIN5 inh 8.
COCCN1C(=O)COc2ccccc2C1C(=O)Nc1ccc2c(c1)OCCO2 (stereo not given) was read as NOD2-RIPK2 inh -11, HTR2A ag -4 and ABHD5-PLIN5 inh 1.
C=CCSc1nsc(NC(=O)Nc2ccc(F)cc2)n1 was read as TLR9-MyD88 block -12, NOD2-RIPK2 inh 1, HTR2A ag 17*, ABHD5-PLIN5 inh -12, CRFR2-BP antag 36, MOR ag counter 0.8* and HTR2A ag conf 29*.
For CCOC(=O)Cc1nnc(NC(=O)C(CC)Sc2nncn2C)s1 (stereo not given) the results were TLR9-MyD88 block -1, NOD2-RIPK2 inh -10, HTR2A ag 14*, ABHD5-PLIN5 inh -1, TLR4-MyD88 BLA -10, CRFR2-BP antag 18, MOR ag counter -1 and HTR2A ag conf -4.
Screening CCCCN1C(=O)C(CC(=O)NCc2cccc3ccccc23)CC(C(=O)N(C(C)C)C(C)C)=C1C (stereo not given) returned NOD2-RIPK2 inh 3, HTR2A ag 0 and ABHD5-PLIN5 inh 10.
`COc1ccc(CNC(=O)C(CCSC)NC(=O)c2ccco2)cc1` (stereo not given) gave TLR9-MyD88 block -2, NOD2-RIPK2 inh -4, HTR2A ag -1, ABHD5-PLIN5 inh -3, TLR4-MyD88 BLA -8 and CRFR2-BP antag -14.
NC(=O)c1c(NC(=O)CSc2nnc(Cc3ccccc3)n2Cc2ccco2)sc2c1CCC2 was read as TLR9-MyD88 block -2, NOD2-RIPK2 inh -1, HTR2A ag 0, ABHD5-PLIN5 inh -5, TLR4-MyD88 BLA -5 and CRFR2-BP antag 8.
For COC(=O)[C@@]12C[C@@H](CC(=O)NCC3CCCCC3)C(=O)N(Cc3ccco3)C1=CCC(C)(C)C2 the results were NOD2-RIPK2 inh 12, HTR2A ag -1 and ABHD5-PLIN5 inh -11.
For CC(=O)C1=CCC(c2cccc3ccccc23)N(S(=O)(=O)c2ccc(C)cc2)C1 (stereo not given) the results were NOD2-RIPK2 inh -11, HTR2A ag 2 and ABHD5-PLIN5 inh -6.
Screening COc1ccc(OC)c(NC(=S)N(CCc2c(C)[nH]c3ccc(C)cc23)Cc2cccs2)c1 returned TLR9-MyD88 block 0, NOD2-RIPK2 inh -2, HTR2A ag 20*, ABHD5-PLIN5 inh -13, TLR4-MyD88 BLA 1, CRFR2-BP antag 4, MOR ag counter -1 and HTR2A ag conf 4.
Screening Cc1ccc(CCNC(=O)CCCn2nc(C)c3c(C)n(-c4ccc(C)cc4)nc3c2=O)cc1 returned TLR9-MyD88 block -7, NOD2-RIPK2 inh -9, HTR2A ag -7, ABHD5-PLIN5 inh -7 and CRFR2-BP antag 1.
`CN(Cc1ccccc1)c1nc(-c2ccc([N+](=O)[O-])cc2)nc2ccccc12` gave TLR9-MyD88 block -2, NOD2-RIPK2 inh -5, HTR2A ag 0, ABHD5-PLIN5 inh 0, TLR4-MyD88 BLA -4 and CRFR2-BP antag -15.
Screening COc1ccc(C2/C=C\CN(C(=O)C3CCCC3)CC(=O)N2Cc2ccc(F)cc2)cc1 (stereo not given) returned TLR9-MyD88 block 3, NOD2-RIPK2 inh 4, HTR2A ag 24*, ABHD5-PLIN5 inh 6, CRFR2-BP antag 3, MOR ag counter -1 and HTR2A ag conf 62*.
For CCOc1ccc(-c2cc(C(=O)N3CCCC3)c3ccccc3n2)cc1 the results were TLR9-MyD88 block 0, NOD2-RIPK2 inh -7, HTR2A ag 15*, ABHD5-PLIN5 inh 0, CRFR2-BP antag -19, MOR ag counter -1 and HTR2A ag conf -2.
`CN(CC1CCCN(CCc2ccccc2F)C1)C(=O)c1cc2ccccc2o1` (stereo not given) gave TLR9-MyD88 block -10, NOD2-RIPK2 inh -1, HTR2A ag 0, ABHD5-PLIN5 inh 2 and CRFR2-BP antag 2.
Screening Nc1nn2cc(-c3ccccc3)nc2c2ccccc12 returned TLR9-MyD88 block 8, NOD2-RIPK2 inh 4, HTR2A ag 3, ABHD5-PLIN5 inh -3, TLR4-MyD88 BLA -1 and CRFR2-BP antag -3.
Cc1cc(C)n(-c2nnc(C)n2N)n1 was read as TLR9-MyD88 block -7, NOD2-RIPK2 inh 0, HTR2A ag 18*, ABHD5-PLIN5 inh 1, TLR4-MyD88 BLA -1, CRFR2-BP antag -2, MOR ag counter 0 and HTR2A ag conf -5.
For COc1ccc(C=C(C(=O)c2ccccc2)c2ccccc2)cc1 the results were NOD2-RIPK2 inh -6, HTR2A ag -6 and ABHD5-PLIN5 inh -3.
`CCOC(=O)Cn1c(=O)oc2cc(S(=O)(=O)NCCC(C)C)ccc21` gave TLR9-MyD88 block 0, NOD2-RIPK2 inh -7, HTR2A ag -1, ABHD5-PLIN5 inh 0, TLR4-MyD88 BLA -3 and CRFR2-BP antag -8.
`CC(C)(C)OC(=O)CNC(=O)c1[nH]cnc1C(=O)NCC(=O)OCc1ccccc1` gave TLR9-MyD88 block 2, NOD2-RIPK2 inh 5, HTR2A ag 15*, ABHD5-PLIN5 inh -2, CRFR2-BP antag 0, MOR ag counter 0 and HTR2A ag conf 3.
For CC(NC(=O)c1nn(C)c(=O)c2ccccc12)c1ccc(F)cc1 (stereo not given) the results were TLR9-MyD88 block 7, NOD2-RIPK2 inh -11, HTR2A ag 15*, ABHD5-PLIN5 inh -11, TLR4-MyD88 BLA -12, CRFR2-BP antag 16, MOR ag counter 0 and HTR2A ag conf -3.

Assay outcomes: PubChem, several laboratories
